BRCA1 expr up = qHTS Assay to Identify Small Molecule Activators of BRCA1 Expression; MCF7-BRCA1-FFLuc reporter, luminescence, 48 h; response scale: scaled: vehicle 0%, 10 µM genistein 100%; Potency, µM (top dose mostly 46.1 µM), hits mostly activators; 380,000 compounds, 1.1% hits; AID 624202, 2012; note: nearly all actives have a fitted effect of over 80% in size
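MCF7-BRCA1-FFLuc cells, 2000/well in phenol-red-free MEM, attached 2 h then treated 48 h at 37 C. Luciferase luminescence read 15 min after reagent; normalized to genistein maximum activation (10microM) and DMSO, concentration-response fitted.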
Anesthetic bind = qHTS Assay for Identification of Novel General Anesthetics. Ferritin light chain (Equus caballus), P02791. apoferritin/1-aminoanthracene competitive binding, fluorescence. Potency, µM (series often up to 77.5 µM), hits mostly inhibitors. 350,000 compounds, 0.074% hits; note: nearly all actives have a fitted effect of over 20% in size
Target sequence (P02791 2-175 limits assumed): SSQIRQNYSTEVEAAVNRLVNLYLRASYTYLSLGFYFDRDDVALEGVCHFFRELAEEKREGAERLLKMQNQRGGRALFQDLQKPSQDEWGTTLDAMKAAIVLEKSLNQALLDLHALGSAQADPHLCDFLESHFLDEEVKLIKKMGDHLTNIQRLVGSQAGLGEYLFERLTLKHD
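In PBS, apoferritin at 10 uM is loaded with 1-AMA from a 50% saturated solution. After 10 min of compound exposure at ambient temperature, reduced 535 nm fluorescence indicates probe displacement.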
ASM inhibitor = Inhibitors of Secretory Acid Sphingomyelinase (S-ASM): qHTS; placental ASM, HMU-PC fluorogenic substrate, 60 min; 340,000 compounds, 0.006% hits; Sphingomyelin phosphodiesterase (Homo sapiens), P17405; Potency, µM (top dose mostly 57.5 µM), actives largely listed as inhibitors
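qHTS format. ASM enzyme prepared from human placenta hydrolyses the fluorogenic substrate HMU-PC0 (9 uM final) over 60 min at 37 °C after a 10 min compound preincubation.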
TSHR antagonist = Antagonists of the Thyroid Stimulating Hormone Receptor: HTS campaign; Thyrotropin receptor (Homo sapiens), P16473; TSHR-expressing cells, TSH-stimulated cAMP HTRF, 2 h; hits give low values; 330,000 compounds, 0.2% hits; activity change, negative = inhibition, % at 11.5 µM;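 active = activity change below a set negative limit, meaning inhibition stronger than a set level, cut at about -70% in these data; inconclusive = activity change between two set negative limits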
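Cell-based HTRF cAMP assay; TSHR cells + compound, TSH EC80 (4nM final), 2 h, 37 deg C. Lysis with anti-cAMP cryptate and cAMP-d2, 30 min RT, read 665/620 nm.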
TSG101-PTAP inh = qHTS Assay for Iinhibitors of HIV-1 Budding by Blocking the Interaction of PTAP/TSG101; Potency, µM (top dose mostly 115 µM), most hits filed as inhibitors; 340,000 tested, under 10 active; Tumor susceptibility gene 101 protein (Homo sapiens), Q99816; Fluorescence polarization, FITC-PTAP peptide / Tsg101 binding; active = well fitted inhibition curve with a large enough effect in the main read-out, with a control signal flat, not every such curve was filed as active; inconclusive = small, poorly fitted or top-dose-only effect, or effect the other way, or a change in a side signal; inactive = no such curve, though single readings can be large or run the other way
Target sequence (Q99816 whole entry, looked up): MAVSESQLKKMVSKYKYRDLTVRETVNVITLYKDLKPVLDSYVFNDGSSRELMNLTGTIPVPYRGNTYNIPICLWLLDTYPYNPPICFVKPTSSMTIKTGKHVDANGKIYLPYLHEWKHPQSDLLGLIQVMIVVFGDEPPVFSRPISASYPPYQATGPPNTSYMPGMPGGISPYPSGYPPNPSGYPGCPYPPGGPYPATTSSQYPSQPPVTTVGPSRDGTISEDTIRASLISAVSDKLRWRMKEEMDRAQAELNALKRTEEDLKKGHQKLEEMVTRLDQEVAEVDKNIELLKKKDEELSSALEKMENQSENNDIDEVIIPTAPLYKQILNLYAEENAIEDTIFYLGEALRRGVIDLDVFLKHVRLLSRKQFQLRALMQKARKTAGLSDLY
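Compounds were pin-transferred onto Tsg101 binding domain (10 uM final) in HEPES pH 7.5 buffer, then FITC-PTAP peptide was added at 50 nM final. After 20 min at RT, polarization reported peptide displacement across a qHTS concentration series.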
A number is an active result; n = inactive; u = inconclusive; x = not tested or not shown; [ ] = another dose, or the depositor's remark. Rows were chosen to be rich in hits. Some 1.2% of all compounds tested hit in one or more screens of this group. Unless noted, calls come from the whole dose curve; as a rule, active = well fitted curve in the direction sought with a large enough effect; inconclusive = small, poorly fitted or top-dose-only effect, or another doubt; inactive = no such curve, though single readings can be large; an effect the other way counts as inactive or inconclusive.

SMILES	BRCA1 expr up	Anesthetic bind	ASM inhibitor	TSHR antagonist	TSG101-PTAP inh
CCOc1ccc(-c2nc(C#N)c(NC3CC3)o2)cc1	10µM	n	n	n	n
CC(=O)Oc1ccc(N2C(=O)C3C4C=CC(CO)(O4)C3C2=O)cc1 (stereo not given)	n	n	n	n	n
CCC(=O)n1nc(-c2ccco2)nc1SCc1ccccc1	u	n	n	n	n
Cn1c(C(=O)NCC2CCCO2)cc2oc3ccccc3c21 (stereo not given)	3.5µM	n	n	n	n
Cc1[nH]n(-c2cccc(Cl)c2)c(=O)c1C=NCC(C)C	10µM	n	n	n	n
COc1ccc(CCn2c(=S)[nH]c(=O)c3cccnc32)cc1OC	n	x	x	x	x
CC(C)N1CCC(=NNC(=O)c2ccccc2[N+](=O)[O-])CC1	n	n	n	n	n
CCOc1ccc(NC(=O)C2CC3CCC2C3)cc1 (stereo not given)	u	x	n	x	n
Cc1ccc(NC(=O)C(=S)NCc2ccco2)cc1	7.08µM	n	n	n	n
COCCC1CCCCN1C(=O)c1ccc2nc(Cc3ccccc3F)oc2c1 (stereo not given)	7.9µM	u	n	n	n
Cc1ccc(NC(=O)CSCc2ccco2)cc1	10µM	u	n	n	n
Cc1oc2ccc(O)cc2c1C(=O)c1ccc(F)cc1	11µM	x	n	x	n
CCCCN(CCCN)c1ccc(Br)cn1	n	x	x	x	x
CC(C)(c1ccccc1)c1ccc(OCCCNCCO)cc1	n	11µM	n	n	n
Cc1cc2c(cc1C)NC(=O)CC(c1ccccc1)=N2	3.16µM	x	n	x	n
Cc1ccccc1NCc1ccccc1O	n	18µM	n	n	n
COc1cc2[nH]c(C(=O)Nc3ccc(F)cc3)cc2c(OC)c1OC	x	n	x	-78	x
CC(C)(C)CC(=O)Nc1cccc(-c2cn3cccnc3n2)c1	8.9µM	n	n	n	n
C=CCn1cccc(C(=O)Nc2ccc(C)c(C)c2)c1=O	3.16µM	n	n	n	n
CSc1ccccc1OCc1cc(C(=O)N(C)Cc2ccc3nsnc3c2)no1	u	u	n	n	n
CC1CCC(NC(=O)CCNC(=O)c2ccc(Br)cc2)CC1 (stereo not given)	4.47µM	x	n	n	n
COc1ccc2c(c1OC)C(=O)N(c1cccc(C(F)(F)F)c1)C2	2.82µM	n	n	n	n
Cc1[nH]c2ccccc2c1C(=O)C(C)Sc1nc2ccccc2c(=O)n1Cc1cccnc1 (stereo not given)	n	x	x	x	x
Cc1ccc(S(=O)(=O)NCCNS(=O)(=O)c2ccc(C)cc2)cc1	n	n	n	-82.9	n
N/C(=N/OC(=O)c1cccc([N+](=O)[O-])c1)c1cccc([N+](=O)[O-])c1	7.1µM	n	n	n	n
SMILES	BRCA1 expr up	Anesthetic bind	ASM inhibitor	TSHR antagonist	TSG101-PTAP inh
Cc1ccc(/C(N)=N/OC(=O)c2ccco2)cc1	n	n	n	n	n
O=C(NCCCc1cnc[nH]1)NCCCN(Cc1ccc(Cl)cc1)c1ccc(Br)cn1	n	x	x	x	x
COc1cc(NC(=O)c2ccc3snnc3c2)cc(OC)c1	11µM	n	n	n	n
COc1cc(N(C)C)cc(CN(C)CCc2ccc([N+](=O)[O-])cc2)c1O	x	n	x	x	x
O=C(Nc1ccn(Cc2ccc(Cl)cc2)n1)c1ccccc1	7.9µM	u	n	n	n
CCCn1ncc2c(Nc3ccc(C)c(C)c3)ncnc21	8.9µM	n	n	n	n
CC(=O)NCCNC(=O)c1ccc2c(=O)n(CCc3ccccc3)c(=O)[nH]c2c1	4.47µM	n	x	x	x
COC(=O)CN1C(=O)COc2ccc(S(=O)(=O)N3CCCCC3)cc21	n	x	x	x	x
CN(C(=O)c1ccc2c(c1)CCN2S(C)(=O)=O)c1ccccc1	n	n	n	n	n
Cc1cc(O)ccc1N/C=C/c1onc(C)c1[N+](=O)[O-]	u	n	n	n	n
N#C/C(=N\Nc1ccc(Br)cc1)C(=N)N1CCOCC1	10µM	u	n	n	n
C=C1CCC2C(C)(C)[C@H](O)CC[C@@]2(C)[C@@H]1COc1cc(=O)oc2ccccc12 (stereo not given in full)	n	n	u	n	n
O=C(Nc1ccc2c(c1)Cc1ccccc1-2)c1cccnc1	2.8µM	n	n	n	n
O=[N+]([O-])c1ccccc1S(=O)(=O)NC1CCCCCCC1	n	u	n	n	n
COc1ccc(-n2ncc3c(Nc4cccc(C)c4)ncnc32)cc1	u	n	n	n	n
Cc1ccc(OCC(=O)O/N=C(\N)c2ccccn2)cc1	6.3µM	n	n	n	n
O=C(Nc1ccc(F)c(F)c1)c1cnn2c1NC(=C1CC1)C=C2C(F)(F)F	n	x	x	x	x
CCN(CC)C(=O)c1ccc(COc2ccccc2Br)o1	7.1µM	n	n	n	n
C=CCn1cccc(C(=O)Nc2ccc(C)cc2)c1=O	u	n	n	n	n
CN(C)c1ccc(/C=C/c2ccnc3ccccc23)cc1	n	x	x	x	x
C=C(C)CC(C)(C)C	x	n	x	x	x
COc1ccc(F)cc1-c1cc(C(=O)Nc2ccc(NC(C)=O)cc2)[nH]n1	n	x	x	x	x
O=C1C(Cl)=C(Nc2ccc3cn[nH]c3c2)C(=O)c2ccccc21	n	n	n	-90.3	n
Cc1ccc(SCc2ccc(C(=O)N3CCCC3)cc2)cc1	11µM	u	n	n	n
Fc1cc(F)c2nc(N3CCCCC3)sc2c1	13µM	n	n	n	n
SMILES	BRCA1 expr up	Anesthetic bind	ASM inhibitor	TSHR antagonist	TSG101-PTAP inh
CN(C)c1ccc(/C=C/c2nc3ccccc3s2)c(Cl)c1	n	x	x	x	x
Cc1ccc(C(=O)NC(C)CCc2ccccc2)cc1S(=O)(=O)N1CCOCC1 (stereo not given)	n	x	n	n	n
COc1ccc(NC(=O)c2coc3ccccc23)cc1OC	10µM	n	n	n	n
CCCn1nnc(NC(=O)c2ccc(Cl)cc2Cl)n1	2.5µM	u	n	n	n
C(=C\c1ccnc2ccccc12)/c1cc2c3c(c1)CCCN3CCC2	n	x	x	x	x
COc1ccc2c(c1)CC/C2=N\OC(=O)c1ccccc1C	11µM	n	n	n	n
